From PubChem BioAssay AID504652 (National Center for Advancing Translational Sciences (NCATS), 2011)
About 11,000 (3.1%) of roughly 360,000 compounds were called active. This excerpt belongs to a sample that is enriched for actives. Values without a mark were called inactive. Rule as the data show it: active = activity change below about -30%; inactive = the rest.

What follows are molecules tested against D(1A) dopamine receptor (Homo sapiens) (UniProt P21728) (assay: Antagonist of Human D 1 Dopamine Receptor: qHTS). Conditions: HEK293 TREx D1 cells, calcium flux, dopamine EC80; at 10 µM; stronger effect = lower value.
Chain of D(1A) dopamine receptor (Homo sapiens) (P21728 whole entry, looked up): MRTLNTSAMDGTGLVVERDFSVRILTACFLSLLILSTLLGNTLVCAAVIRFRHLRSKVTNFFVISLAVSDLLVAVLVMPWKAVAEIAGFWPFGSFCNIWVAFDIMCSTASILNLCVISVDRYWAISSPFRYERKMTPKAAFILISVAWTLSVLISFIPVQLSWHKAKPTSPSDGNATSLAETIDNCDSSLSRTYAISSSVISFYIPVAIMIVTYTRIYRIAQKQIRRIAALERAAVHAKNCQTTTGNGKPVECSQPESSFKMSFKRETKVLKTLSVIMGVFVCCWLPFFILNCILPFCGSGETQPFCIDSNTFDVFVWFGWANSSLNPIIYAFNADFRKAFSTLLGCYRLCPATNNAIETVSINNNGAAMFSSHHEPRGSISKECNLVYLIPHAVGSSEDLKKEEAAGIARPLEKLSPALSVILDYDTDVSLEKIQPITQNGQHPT
Procedure, shortened: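 Tetracycline-induced HEK293 T-REx cells with force-coupled D1 receptor were loaded with a no-wash calcium dye. Compound was added after a 10 s baseline and read kinetically for 180 s; EC80 dopamine was then added and calcium flux followed another 180 s.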
% is scaled to controls: 0 for no effect and ±100 for the full control effect.

SMILES	activity change, negative = inhibition
CC(C)C[C@H](NC(=O)C1CC(=O)N(c2ccc3c(c2)OCCO3)C1)C(=O)NC1CCCC1 (stereo not given in full)	-44.1% (active)
CC(=O)Nc1c(C)nn(-c2ccccc2)c1N1CCC(C(=O)Nc2cc(Cl)ccc2C)CC1	-18.9%
COc1cccc(Cn2c(SCc3ccc(C(=O)N4CCC(C)CC4)cc3)nc3ccncc32)c1	-10.8%
Cc1ccc2[nH]c(=O)c(CN(CC3COCCO3)C(=O)Nc3ccccc3C)cc2c1 (stereo not given)	-8.28%
CCN(Cc1ccccc1)Cc1c(O)ccc2c(=O)c(-c3ccc(Cl)cc3Cl)coc12	-1.12%
O=C(CN1CCc2cc3c(cc2C1)OCCCO3)Nc1ccccc1	-19.4%
Cc1ccccc1-c1nc(SCC(=O)N(C)c2ccccc2)c2c(=O)n(C)c(=O)n(C)c2n1	8.47%
CC1=C(C(=O)OCc2ccc(C)cc2)C(c2c(Cl)cccc2Cl)CC(=O)N1 (stereo not given)	4.89%
COC(=O)c1scc(-c2ccc(C)cc2)c1S(=O)(=O)Nc1cc(Cl)c(OC)cc1OC	10.2%
Cc1cccc(NC(=O)c2nnn(CC(=O)Nc3ccc(C(C)C)cc3)c2N)c1C	5.98%
CCOc1ccccc1NC(=O)Cn1c(=O)n(Cc2ccccc2)c(=O)c2c(C)c(C(=O)N(C)C)sc21	-72.6% (active)
COc1ccccc1Nc1c2c(nc3ccc(NC(=O)/C=C/c4cc(OC)c(OC)c(OC)c4)cc13)CCCC2	3.33%
O=C(CSc1nc2nccnc2c(=O)n1CCc1c[nH]c2ccccc12)Nc1ccccc1F	-39.8% (active)
COc1ccccc1NC(=O)c1sc2nc(C)c(C(=O)Nc3ccc(Cl)cc3)c(-c3ccc(Br)cc3)c2c1N	-7.07%
Cc1ccc(CNC(=O)CCc2c(C)nn(-c3ccc(N4CCCC4)nn3)c2C)cc1	-0.419%
CCOc1cc(NC(=S)NCCCOC)c(OCC)cc1NC(=O)c1ccco1	-35.1% (active)
COC(=O)c1ccccc1NC(=O)c1ccc(C#N)cc1	6.29%
COC(=O)c1sccc1NC(=O)CCC1CCCC1	1.13%
COC(=O)CC1=NN(c2ccccc2)C(=O)C1	-33.1% (active)
Cc1ccc(NC(=S)N(CCN(C)C)Cc2cccs2)cc1C	-42.5% (active)
COC(=O)c1c(C)[nH]c(C(=O)NCCc2ccc(S(N)(=O)=O)cc2)c1C	2.29%
Cc1ccc(NS(=O)(=O)c2ccc(-c3coc(C)n3)cc2)c(C)c1	-39.4% (active)
Cc1ccn2c(Nc3ccc4c(c3)OCCO4)c(-c3ccc(C)s3)nc2c1	-15.7%

SMILES	activity change, negative = inhibition
COc1cc(C(CCN2CCN(c3ccccc3)CC2)c2c(OC)cc(OC)c3ccc(=O)oc23)cc(OC)c1OC (stereo not given)	-74% (active)
CCOC(=O)c1ccc(NC2=CC(c3ccc(OCC)cc3)N(c3ccc(C(=O)OCC)cc3)C2=O)cc1 (stereo not given)	-6.51%
O=[N+]([O-])c1ccccc1Nc1ccc(O)cc1	5.4%
Cc1ccc(C)c2sc(NC(=O)c3ccc(S(=O)(=O)N4CCCC4)cc3)nc12	5.67%
CCOC(=O)c1ccc(N2C(=O)c3n[nH]c(-c4ccco4)c3C2c2ccc(O)cc2)cc1 (stereo not given)	13%
Cc1ccc(Cl)cc1N1CCN(C(=O)C2CCC(CNS(=O)(=O)c3cccs3)CC2)CC1 (stereo not given)	4.96%
Cc1cccc(N2CCN(C(=O)c3ccc4c(c3)CCN4S(=O)(=O)c3ccccc3)CC2)c1C	-15.6%
CC(=O)NC1=NN(C(C)=O)C(C)(c2ccc(Cl)s2)S1 (stereo not given)	2.68%
COc1cccc(NC(=O)CC2C(=O)NCCN2C(=S)Nc2ccc(F)cc2)c1 (stereo not given)	-8.91%
Cc1c(NC(=O)CCCOc2ccccc2)cccc1[N+](=O)[O-]	0.202%
CCOc1ccc(NC(=O)CSc2c3c(nc4ccccc24)CCCC3)cc1	-2.6%
CCN(C(=O)CSc1nnc(-c2ccncc2)o1)c1ccccc1	-3.41%
Cc1cc(-c2ccccc2)n2nc(-c3ccccc3)cc2n1	5.34%
COc1ccc(C(=O)NC2CC2)cc1OC1CCN(C/C=C/c2ccccc2)CC1	-56.2% (active)
CCOc1cc(NC(=O)Nc2ccccc2)c(OCC)cc1NC(=O)CC	0.545%
COc1ccccc1N1CCN(S(=O)(=O)CCNC(=O)COc2ccc(F)cc2)CC1	-4.69%
Cc1ccsc1/C=N/n1c(=S)[nH]nc(C)c1=O	0.744%
CC(Nc1nc(N2CCCC2)nc2ccccc12)c1ccccc1 (stereo not given)	-25.4%
CC(C)Sc1ncnc2c1cnn2-c1ccccc1	11.9%
COc1ccccc1-c1noc(-c2ccc(NCc3ccccc3)c([N+](=O)[O-])c2)n1	4.22%
COc1ccc(CC(=O)Nc2nnc3n2CCS3)cc1OC	29.1%
COc1ccc(C(=O)NC(=S)Nc2ccc(N3CCCC3)cc2)cc1OC	-30.7% (active)
COc1cccc(COC(=O)C2CCN(S(=O)(=O)c3cccs3)CC2)c1OC	-15.5%

SMILES	activity change, negative = inhibition
CCOc1ccc(Nc2ncnc3scc(-c4ccc(OC)cc4)c23)cc1	13.2%
Cc1cc2c(cc3c(SCc4cccc(Cl)c4)nnc(C)n32)o1	-2.95%
O=C1CSC(=S)N1/N=C/c1ccc(O)c([N+](=O)[O-])c1	-20.2%
Cn1c(=O)c2c(nc(Oc3ccc(C#N)cc3)n2Cc2ccc(Cl)cc2Cl)n(C)c1=O	17.3%
CCOC(=O)c1ccc2[nH]c3c(c2c1)CCCC3NC=O (stereo not given)	-2.15%
CCOC(=O)C(Cc1ccccc1)NC(=O)CCc1c(C)nc2c(c(C)nn2-c2ccc(C)c(C)c2)c1C (stereo not given)	-20.6%
O=C1/C(=C/c2ccc(F)cc2)SC(=S)N1NS(=O)(=O)c1ccccc1	-4.82%
CN(C)CC/C=C1\c2ccccc2CSc2ccccc21	-62.1% (active)
CCc1ccc(Nc2nn3c(=O)c4cc5c(cc4nc3s2)OCO5)cc1	7.15%
CCOc1ccc(OCC)c(Nc2nc3ccccc3n3nnnc23)c1	1.86%
CN(CC(=O)NNC(=O)CNC(=O)c1ccccc1Cl)S(=O)(=O)c1ccc(Cl)cc1	-11.4%
Cc1c(C(=O)N2CCCC2)oc2c1-c1nn(CC(=O)NCc3ccc(OC(C)C)cc3)cc1CC2	-7.55%
Cc1onc(-c2ccc(F)cc2F)c1C(=O)Nc1cccc(C(F)(F)F)c1	-7.14%
O=S(=O)(c1ccc(SCc2ccc(Br)cc2)nc1)N1CCOCC1	-43.1% (active)
O=C(O)C1CCCN1S(=O)(=O)c1ccc2c(c1)CCC2 (stereo not given)	-38.4% (active)
CCC(C)c1ccc2oc(-c3ccc(NC(=O)c4cc5ccccc5o4)cc3)nc2c1 (stereo not given)	-6.42%
COc1ccccc1NC(=O)[C@H](COCc1ccccc1)NC(=O)OC(C)(C)C	-13.2%
COC(=O)c1ccc(NC(=O)Nc2ccc(C)cc2)cc1	-35.1% (active)
Cc1nn(CC(=O)NCCc2ccccc2)c(=O)c2c1sc1ccccc12	-1.1%
CCOC(=O)C1CCC(CN(Cc2ccc(OC)cc2)S(=O)(=O)c2ccc(F)c(C(=O)Nc3cc(C)ccc3C)c2)CC1 (stereo not given)	15.6%
COc1ccc(-c2nnc(SCC(=O)Nc3ccc(C(C)C)cc3)nc2-c2ccc(OC)c(OC)c2)cc1OC	-19.7%
CC(=O)N1CCCc2ccc(NS(=O)(=O)c3ccc(F)cc3F)cc21	8.04%
CCOC(=O)C1CCN(c2nc3c(S(=O)(=O)c4ccc(CC)cc4)nnn3c3ccc(Cl)cc23)CC1	-7.85%

SMILES	activity change, negative = inhibition
Cc1cccc(NC(c2cccc(F)c2)c2ccc3ccc(C)nc3c2O)n1 (stereo not given)	-16.7%
O=C(COC(=O)c1ccco1)NCc1ccc(Cl)cc1	-43.8% (active)
COc1ccc(NC(=O)c2sc3nc(-c4cc5cccc(OC)c5oc4=O)[nH]c(=O)c3c2C)cc1	7.97%
CCN(CC)S(=O)(=O)c1nnc(NC(=O)COc2ccccc2Cl)s1	1.29%
CCCS(=O)(=O)N1CCCC(C(=O)NCCN2CCCCC2C)C1 (stereo not given)	-41.8% (active)
COc1ccc(NC(=O)C2CCN(S(=O)(=O)c3ccc4[nH]c(=O)oc4c3)CC2)c(OC)c1	1.07%
O=C(NCc1cccnc1)C(=O)NCC(c1cccnc1)N1CCN(c2ccccc2)CC1 (stereo not given)	2.98%
COc1ccc(C)cc1NC(=O)C(=O)NCCc1sc(-c2cccc(C)c2)nc1C	-28.6%
O=C(CCCN1CCc2[nH]c3ccc(F)cc3c2C1)c1ccc(F)cc1	-73% (active)
CCOC(=O)COc1nc(C)cc(C(F)(F)F)c1C#N	-9.55%
CCN(C(=O)Cn1cc(S(=O)(=O)N2CCN(c3ccccc3F)CC2)c2ccccc2c1=O)c1ccc(C)c(C)c1	-3.49%
CCOc1ccccc1NC(=O)CN1CCCN(Cc2cccc(Cl)c2)S1(=O)=O	2.3%
COc1ccccc1CN(C)C(=O)C1(c2ccc(Cl)cc2)CC1	-0.3%
COc1ccc(CN(C)C(=O)CC(c2ccccc2)c2ccccc2)cc1	-31.6% (active)
CC1=C(C(=O)OCc2ccc(C)cc2)C(c2ccccc2Cl)CC(=O)N1 (stereo not given)	-1.32%
CCOC(=O)c1c(NC(C)=O)c2c3c(sc2n1Cc1c(C)cc(C)cc1C)CCCC3	27.5%
O=C(CN1CCc2ccccc2C1)Nc1cccc(S(=O)(=O)N2CCOCC2)c1	27.4%
O=C(O)c1cccnc1Sc1ncnc2sc3c(c12)CCC3	11.4%
Cn1c(CC(=O)NNC(=O)c2ccccc2F)nc2ccccc21	-11.4%
C/C=C/C(=O)OCc1csc(CC(=O)Nc2ccccc2C)n1	-6.19%
COc1cccc(-c2ccc(SCC(=O)N3CCN(c4ccccc4)CC3)nn2)c1	3.13%
